Source: PubChem (National Center for Advancing Translational Sciences (NCATS))
FLuc counter – qHTS profiling assay for firefly luciferase inhibitor/activator using purifed enzyme and Km concentrations of substrates (counterscreen for miR-21 project) | Luciferin 4-monooxygenase (Photinus pyralis), P08659 | purified FLuc, Km substrates, luminescence inhibition | Potency, µM (doses to about 57.5 µM), inactives show top-dose activity change, negative = inhibition, actives largely listed as inhibitors | 360,000 compounds, 6.9% hits | AID 588342, 2011;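 note: plate controls were vehicle for no effect and reference inhibitor for full effect; nearly all actives have a fitted effect of over 55% in size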
Target sequence (P08659 whole entry, looked up): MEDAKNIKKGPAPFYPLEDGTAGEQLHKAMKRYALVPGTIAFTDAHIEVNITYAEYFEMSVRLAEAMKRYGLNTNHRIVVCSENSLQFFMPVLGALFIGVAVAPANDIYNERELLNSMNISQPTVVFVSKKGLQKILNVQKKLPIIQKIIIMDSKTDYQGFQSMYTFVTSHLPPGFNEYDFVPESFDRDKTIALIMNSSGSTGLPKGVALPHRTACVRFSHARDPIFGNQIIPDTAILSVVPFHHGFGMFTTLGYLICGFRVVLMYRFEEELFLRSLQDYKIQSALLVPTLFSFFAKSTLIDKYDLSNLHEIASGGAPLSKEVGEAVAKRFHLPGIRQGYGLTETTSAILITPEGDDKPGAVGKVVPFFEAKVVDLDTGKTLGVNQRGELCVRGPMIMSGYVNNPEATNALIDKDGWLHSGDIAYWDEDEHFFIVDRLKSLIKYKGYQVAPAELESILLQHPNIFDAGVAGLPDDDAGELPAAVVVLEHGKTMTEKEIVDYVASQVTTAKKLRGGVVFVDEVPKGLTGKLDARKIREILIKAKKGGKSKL
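Biochemical qHTS of compounds, final roughly 60 µM downward over six points, against 10 nM purified firefly luciferase using Km concentrations of substrates (10 uM D-luciferin, 10 uM ATP) in Tris acetate pH 7.5 buffer; luminescence output.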
KinaseGlo FLuc – Counterscreen for Luciferase (Kinase-Glo TM) Inhibition; Luciferin 4-monooxygenase (Photuris pensylvanica), Q27757; Kinase-Glo luciferase, ATP luminescence, 8 min; Potency, µM (highest dose often 38.3 µM), for the others: top-dose activity change, negative = inhibition, usual class: inhibitors; 200,000 compounds, 0.28% hits; note: % is set by controls: 0 for no effect and ±100 for the full control effect; nearly all actives have a fitted effect of over 60% in size
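Luminescence was the read-out, taken after 8-minute incubation at ambient temperature. Luciferase turned over luciferin with 10 uM ATP in imidazole pH 7.2 buffer containing KCl, MgCl2, Tween 20 and BSA.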
NPC1 promoter act – qHTS Assay for NPC1 Promoter Activators | Huh7 NPC1 promoter luciferase reporter, 24 h | Potency, µM (highest dose often 9.22 µM), without a hit: at the highest dose activation, most hits filed as activators | 320,000 compounds, 2.4% hits; note: % of control where 0% means no effect; nearly all actives have a fitted effect of over 60% in size
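Huh7 cells stably carrying NPC1 promoter–luciferase, plated in Opti-MEM with 10% FBS for 2 h, were exposed to compound in DMSO for 24 h at 37 °C; luciferase reagent was added for 10 min and luminescence read.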
Rab9 promoter act – qHTS Assay for Rab9 Promoter Activators; 320,000 compounds, 2.8% hits; AID 485297, 2010; Huh7 Rab9 promoter-luciferase reporter, luminescence, 24 h; Potency, µM (titrated, usually from 9.22 µM), inactives show top-dose activation, negative = inhibition, hits mostly activators; note: % of control where 0% means no effect; nearly all actives have a fitted effect of over 60% in size
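Quantitative HTS format; Huh7 Rab9-luciferase reporter cells (1500/well) receive compound 2 h post-plating, incubate 24 h at 37 °C, then get luciferase reagent for 10 min before luminescence reading.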
SMN2 splice enh – qHTS Assay for Enhancers of SMN2 Splice Variant Expression; Potency, µM (titrated, usually from 46.1 µM), inactives show at the top dose activity change, positive = activation, hits mostly activators; HEK293 SMN2-luciferase splicing reporter, luminescence, 30-36 h; 210,000 compounds, 2.8% hits; note: % of control where 0% means no effect; nearly all actives have a fitted effect of over 55% in size
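qHTS luciferase splicing reporter: luminescence rises when SMN2 exon 7 is included in transfected HEK293 cells. Compound exposure lasted 30-36 h at 37C, with 4.5 mM final sodium butyrate as control, followed by a ONE-Glo read.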
Active calls of the source: *; ? = inconclusive; . = no result shown; [ ] = dose if it differs, or a comment. A selection: hits, their analogues and other compounds. The true share with any hit is near 7.3%. Calls come from the whole dose curve; as a rule, active = well fitted curve in the direction sought with a large enough effect; inconclusive = small, poorly fitted or top-dose-only effect, or another doubt; inactive = no such curve, though single readings can be large; an effect the other way counts as inactive or inconclusive. Potency is the fitted concentration of half-maximal effect.

SMILES	FLuc counter	KinaseGlo FLuc	NPC1 promoter act	Rab9 promoter act	SMN2 splice enh
CCCCC(=O)Nc1cccc(C(=O)N/N=C/c2ccc(OC)cc2OC)c1	17µM*	-3%	-1%	1%	-18%
O=C(CCc1nc2ccccc2[nH]1)Nc1ccccc1	-1%	0%	2%	2%	28%
O=c1cc(-c2ccc3c(c2)OCO3)oc2ccccc12	?	-3%	3.2µM*	3.5µM*	13µM*
CC1CCc2nc(NC(=O)CN3CCN(Cc4ccc5c(c4)OCO5)CC3)sc2C1 (stereo not drawn)	5%	0%	-2%	-22%	-95%
COc1ccc(/C=N/NC(=O)c2ccc(Cl)cc2)cc1Cn1cc(Cl)cn1	4%	2%	-2%	-2%	-5%
O=C(Cn1ccn(-c2ccc(F)c(F)c2)c(=O)c1=O)c1ccc(F)cc1	-6%	.	.	.	.
COCc1nnc(NC(=O)c2cccc(NC(=O)c3ccccc3)c2)s1	19µM*	.	13%	16%	.
Cc1ccc(OCCCCn2cnc3ccccc32)c(C)c1	11µM*	-2%	2%	-1%	-76%
COc1ccc(/C=C/C(=O)Nc2ccc(OC)nc2)cc1	7.6µM*	3%	6%	-2%	-10%
COc1ccc(Cn2c(C3CC3)nc3ccc(NC(=O)c4ccco4)cc3c2=O)cc1	15µM*	-3%	3.2µM*	21%	?
Cn1cccc1C(=O)OCc1cc(Cl)cc2c1OCOC2	13µM*	2%	?	?	7%
COc1cc2c(cc1OC)-c1cc(Nc3ccc(N(C)C)cc3)nc(=O)n1CC2	12µM*	.	-3%	-5%	.
Cc1ccccc1OCc1nc2ccccc2n1Cc1ccccc1Cl	?	.	.	.	-27%
COc1ccc(OCCSc2n[nH]c(N)n2)cc1	-7%	-8%	-2%	2%	-33%
CC(C)(C)c1ccc(-c2n[nH]c(=S)n2/N=C/c2ccncc2)cc1	11µM*	7%	12%	25%	19%
CCCc1ccc(-c2ccc(/C=C/C(=O)O)cc2)nc1	0.54µM*	0%	-25%	-28%	-70%
O=C(CNC(=S)NC(=O)c1ccc(F)cc1)c1ccccc1	4%	-5%	0%	2%	28%
COc1cc(/C=N/NC(N)=O)ccc1OC(=O)c1cccs1	-8%	2%	0%	-7%	6%
COc1ccc(NC(=O)C2CCCN(S(=O)(=O)c3ccc(Cl)cc3)C2)cc1 (stereo not drawn)	1%	.	.	.	3%
Clc1nc(-c2cccnc2)nc2scc(-c3ccccc3)c12	12µM*	-3%	?	28%	15%
CCc1ccc(NC(=O)CCc2nc3ccccc3[nH]2)cc1	5%	0%	-7%	-1%	5%
O=C(/C=C/c1ccc2c(c1)OCO2)c1ccccc1	.	-9%	.	.	1%
Cc1[nH]nc(Nc2ccc(C(C)C)cc2)c1[N+](=O)[O-]	9.5µM*	.	3.5µM*	3.5µM*	.
Cc1ccc(-n2nnc3c(SCC(=O)NCC4CCCO4)ncnc32)cc1 (stereo not drawn)	5.4µM*	-1%	8%	-1%	-5%
CCC(C)(C)c1nnc(NC(=O)c2cccc([N+](=O)[O-])c2)s1	19µM*	3%	20%	22%	?
SMILES	FLuc counter	KinaseGlo FLuc	NPC1 promoter act	Rab9 promoter act	SMN2 splice enh
Cc1cc(/C=C2\SC(=S)NC2=O)c(C)n1-c1ccc(O)cc1	0.85µM*	.	1.8µM*	1.8µM*	.
CCOC(=O)c1cnc(SCc2ccc(C)cc2)nc1N	17µM*	1%	?	23%	11µM*
COc1ccc(-c2cccc(NC(=O)COc3ccc(Cl)cc3)c2)nn1	21µM*	.	3%	-3%	.
Cc1ccc(-c2nn(CCC(=O)O)cc2/C=C\C(=O)c2ccc(Br)cc2)cc1	-15%	-1%	-15%	-2%	-39%
O=C(CCN1C(=O)/C(=C/c2cccs2)SC1=S)Nc1ccc(C(=O)O)cc1	?	.	2%	-5%	.
O=C(Nc1nnc2n1CCS2)c1ccc(F)cc1F	3%	.	.	.	.
Cc1ccc(S(=O)(=O)Nc2ccc3c(c2)nc(C)n3C)cc1	2%	.	3%	-7%	.
Cc1c(-c2cccc(NC(=O)Nc3ccccc3)c2)nc2ncccn12	19µM*	.	.	.	.
Cc1oc(-c2cccc(Cl)c2)nc1CSc1nncn2c1cc1occc12	-5%	.	.	.	.
C/C(=N\NC(=O)c1nn(C)c(C)c1Br)c1cccc(NC(=O)c2ccoc2C)c1	2.4µM*	-2%	26%	?	9%
Cc1onc(-c2ccccc2)c1C(=O)N/N=C/C(Br)=C/c1ccccc1	-4%	0%	2%	-4%	-59%
CC1Oc2ccccc2C=C1/C=N/NC(=O)c1ccccc1O (stereo not drawn)	1.7µM*	-5%	?	?	13µM*
Cc1ccc([N+](=O)[O-])cc1N=Cc1ccc(Br)s1	13µM*	2%	?	-1%	?
COc1ccc(C)cc1NC(=O)C1CCCN(c2ncnc3onc(C)c23)C1 (stereo not drawn)	1%	.	.	.	.
Cc1ccc(Cn2c(=O)n(-c3ccc(C)c(C)c3)c(=O)c3c(C)c(C)sc32)cc1	3%	.	.	.	1%
O=C(c1ccc([N+](=O)[O-])o1)N1CCN(c2nc3ccc(F)cc3s2)CC1	5%	.	-6%	16%	.
CC(=O)NCCN=Cc1sc2ccccc2c1O	?	0%	3%	-1%	-3%
Cn1cccc1/C=N/NC(=O)c1ccccn1	13µM*	.	?	3.5µM*	.
Cc1cc(C)n2cc(CSc3ccc(Cl)cc3)nc2n1	?	.	18%	24%	.
COc1ccccc1COC(=O)N/C=C/c1ccco1	15µM*	2%	?	?	?
CCCCOc1ccc(C(=O)Nc2ccc(SC(F)F)cc2)cc1OC	-18%	0%	0%	-2%	-6%
O=[N+]([O-])c1ccc(S(=O)(=O)Nc2cccc(-c3ccc(N4CCOCC4)nn3)c2)cc1	3.4µM*	.	?	27%	.
Cc1nn(C)c(C)c1S(=O)(=O)N1CCC(C(=O)Nc2ccc3c(c2)OCCO3)CC1	15µM*	0%	11%	20%	1%
CC(C)Cn1nnnc1S(=O)(=O)Cc1ccccc1	.	1%	.	.	-4%
COc1cccc(CNC(=O)c2cc(S(=O)(=O)N3CCCCC3)cn2C)c1	-3%	.	.	.	.
SMILES	FLuc counter	KinaseGlo FLuc	NPC1 promoter act	Rab9 promoter act	SMN2 splice enh
O=C(NCCOc1ccccc1)C(=O)c1c[nH]c2ccccc12	27µM*	.	12%	14%	.
Cc1ccc(NC(=O)Cn2c(=O)n(CCC(=O)N3CCc4ccccc4C3)c(=O)c3ccccc32)cc1	-14%	.	.	.	2%
Cc1cc(C(=O)COC(=O)c2ccncc2)c(C)n1Cc1ccco1	0.85µM*	-8%	-12%	?	6%
CC(C)(C)c1ccc(NC(=O)C2=CN3CCS(=O)(=O)N=C3C=C2)cc1	15µM*	.	0%	0%	.
CCOC(=O)c1nn(-c2ccc3c(c2)OCCO3)cc1O	3µM*	-10%	2.8µM*	2.8µM*	?
COc1ccc(Nc2nc(-c3cccc(OC)c3O)nc3ccccc23)cc1	3.8µM*	.	?	13%	.
Cc1ccc(NC(=O)CCSCCC(=O)Nc2ccc(C)c(C)c2)cc1C	17µM*	-7%	-1%	-4%	-1%
